An excerpt weighted towards active compounds, which were near 16% of everything screened.
DT40 TDP1 CPT = qHTS for Inhibitors of human tyrosyl-DNA phosphodiesterase 1 (TDP1): qHTS in cells in presence of CPT; AID 686979, 2013; Potency, µM (titrated, usually from 46.2 µM), for the others: top-dose activity change, negative = growth inhibition, most hits filed as inhibitors; chicken DT40 Tdp1-/-;hTDP1 cells + 20 nM CPT, ATP luminescence, 48 h; hit rate 12% among 420,000; also: potency is read from the fitted curve at half-maximal effect; % is scaled to controls: 0 for no effect and ±100 for the full control effect; nearly all actives have a fitted effect of over 55% in size
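Chicken DT40 Tdp1-/- cells complemented with human TDP1, 400 cells/well, exposed to compounds plus 20 nM camptothecin for at least 48 h at 37 C; viability read as ATP content by CellTiter-Glo luminescence.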
miR-21 act = qHTS Assay for Modulators of miRNAs and/orActivators of miR-21 | HeLa miR-21 FLuc reporter, luciferase, 48 h | Potency, µM (highest dose often 38.3 µM), for inactives: at the top dose activity change, positive = activation, hits mostly activators | 340,000 tested, under 10 active;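 also: % of control where 0% means no effect; miR-21 action dims this reporter so a rising signal means less miR-21 action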
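HeLa cells stably expressing CMV-driven firefly luciferase with a downstream miR-21 binding sequence, endogenously expressing miR-21, were treated with titrations (up to about 40uM final) for 48 hours at 37 degree Celsius. Luciferase luminescence was read after lysis.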
uPA surface inh = qHTS for Inhibitors of Cell Surface uPA Generation | cell surface uPA generation assay, qHTS | Potency, µM (titrated, usually from 38.3 µM), for the others: top-dose activity change, negative = inhibition, usual class: inhibitors | hit rate 0.31% among 330,000 | AID 540303, 2011; active = well fitted inhibition curve with a large enough effect; inconclusive = small, poorly fitted or top-dose-only effect; inactive = no such curve, though single readings can be large or run the other way; tested in mouse RAW 264.7 cells; also: potency is read from the fitted curve at half-maximal effect; % is scaled to controls: 0 for no effect and ±100 for the full control effect; nearly all actives have a fitted effect of over 55% in size
TDP1 cell noCPT = qHTS for Inhibitors of human tyrosyl-DNA phosphodiesterase 1 (TDP1): qHTS in cells in absence of CPT; hit rate 15% among 420,000; AID 686978, 2013; Potency, µM (highest dose often 46.2 µM), inactives show at the top dose activity change, negative = growth inhibition, actives largely listed as inhibitors; DT40 Tdp1-/- hTDP1 cells, no CPT, ATP luminescence, 48 h; also: potency is read from the fitted curve at half-maximal effect; % is scaled to controls: 0 for no effect and ±100 for the full control effect; nearly all actives have a fitted effect of over 55% in size
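Growth kinetics read by CellTiter-Glo luminescence after ≥48 hr at 37 °C. Cells: DT40 Tdp1-/- stably carrying human TDP1, 400 per well, compound exposure in the absence of CPT (DMSO vehicle).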
TDP1 block = qHTS Assay for Inhibitors of Tyrosyl-DNA Phosphodiesterase (TDP1). Tyrosyl-DNA phosphodiesterase 1 (Homo sapiens), Q9NUW8. Potency, µM (series often up to 130 µM), for the others: at the top dose activity change, negative = inhibition, hits mostly inhibitors. hit rate 0.28% among 350,000. recombinant TDP1, AlphaScreen DNA substrate cleavage; also: potency is read from the fitted curve at half-maximal effect; % is scaled to controls: 0 for no effect and ±100 for the full control effect; nearly all actives have a fitted effect of over 40% in size
Target sequence (Q9NUW8 whole entry, looked up): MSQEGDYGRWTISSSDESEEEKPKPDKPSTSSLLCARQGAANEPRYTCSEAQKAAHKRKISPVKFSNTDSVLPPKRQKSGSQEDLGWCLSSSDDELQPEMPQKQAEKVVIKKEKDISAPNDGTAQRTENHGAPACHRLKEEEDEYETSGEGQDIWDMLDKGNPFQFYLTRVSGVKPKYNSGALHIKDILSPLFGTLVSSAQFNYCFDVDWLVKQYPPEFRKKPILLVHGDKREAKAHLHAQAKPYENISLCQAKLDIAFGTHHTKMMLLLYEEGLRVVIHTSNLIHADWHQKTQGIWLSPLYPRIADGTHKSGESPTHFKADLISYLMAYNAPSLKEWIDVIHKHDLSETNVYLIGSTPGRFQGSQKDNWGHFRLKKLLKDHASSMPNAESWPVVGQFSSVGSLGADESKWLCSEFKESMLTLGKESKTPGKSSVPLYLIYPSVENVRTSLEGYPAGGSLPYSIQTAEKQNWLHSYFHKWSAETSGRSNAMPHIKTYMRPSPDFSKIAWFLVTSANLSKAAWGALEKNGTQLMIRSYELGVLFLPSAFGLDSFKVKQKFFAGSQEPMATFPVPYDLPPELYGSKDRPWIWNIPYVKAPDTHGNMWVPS
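Recombinant human Tdp1 (E. coli-expressed, 1 nM final) preincubated with compounds 15 min at room temperature, then 5'-biotin/3'-phosphotyrosine-FITC DNA substrate (15 nM final) added for 5 min. AlphaScreen beads (10 ug/ml final) added 10 min; cleavage lowers signal.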
Numbers without * were called inactive; u = inconclusive; x = no result given; [ ] = dose if it differs, or a comment. Unless noted, calls follow the shape of the dose curve; as a rule, active = well fitted curve in the direction sought with a large enough effect; inconclusive = small, poorly fitted or top-dose-only effect, or another doubt; inactive = no such curve, though single readings can be large; an effect the other way counts as inactive or inconclusive.

SMILES | DT40 TDP1 CPT | miR-21 act | uPA surface inh | TDP1 cell noCPT | TDP1 block
N#CC1C(=O)Nc2cccnc21 (stereo not drawn) | 1% | x | x | 2% | x
COc1ccc(OC)cc1 | -3% | x | 8% | -1% | 0%
Cn1cc([N+](=O)[O-])c(C(=O)Nc2ccc3nc(-c4ccccc4)[nH]c3c2)n1 | u | -72% | -9% | 18µM* | 3%
CCN(c1ccccc1)S(=O)(=O)c1ccc(N2CCN(c3ccc(O)cc3)CC2)nc1 | u | x | -4% | 15µM* | 10%
CCOC(=O)c1c(C)[nH]c(C(=O)OCC(=O)N2c3ccccc3CC2C)c1C (stereo not drawn) | u | 10% | 6% | 18µM* | 7%
O=C(C[C@H]1C/C=C\C[C@H](NC(=O)OCC2c3ccccc3-c3ccccc32)C(=O)OC[C@H]2CCCN2C1=O)NCCO | 12µM* | x | 16% | 16µM* | -14%
CCn1cc(C(=O)O)c(=O)c2cnc(N3CCN(C(=S)NC(=O)c4ccc(Cl)cc4Cl)CC3)nc21 | -2% | 9% | -12% | -9% | 2%[0.0935 µM]
O=C(Nc1ccc(Cl)cc1)/C(=C/c1cccc(O)c1)c1nc2ccccc2s1 | 5.2µM* | u | -9% | 4.6µM* | 2%
CO[C@@H]1CN(C)C(=O)c2cc(NC(=O)Nc3ccc4c(c3)OCO4)ccc2OC[C@@H](C)N(C)C[C@H]1C | 12% | x | x | 3% | x
O=c1oc2ccccc2c(O)c1/C=C1\C=Nc2ccccc21 | 8.2µM* | -9% | 0% | 7.3µM* | -1%
O=C(c1ccc(S(=O)(=O)N2CCCC2)cc1)N1CCCCC1 | -15% | x | -16% | -12% | 13%
CCc1ccc(Nc2c([N+](=O)[O-])c(=O)oc3ccccc23)cc1 | u | 7% | -9% | 7.3µM* | 4%
C=CCNc1ncnc2c1cnn2-c1ccc(C)cc1C | -4% | -27% | 0% | u | 2%
CC(CC(=O)Nc1ccc2c(c1)OCCO2)c1ccccc1 (stereo not drawn) | u | -48% | 2% | -26% | 3%
C[S+](C)CCC(N)C(=O)O (stereo not drawn) | 14% | x | x | -22% | x
OCCc1ccc(O)c(-n2nc3ccccc3n2)c1 | 2% | -52% | -1% | 2% | 1%
CN(Cc1ccco1)c1cc(-c2ccoc2)ncn1 | -19% | x | x | -2% | x
CC1CCN(Cc2cc(=O)oc3ccc(C(C)C)cc23)CC1 | 26µM* | -2% | 5% | u | x
COc1cccc(CN2CCN(CC(=O)Nc3ccccc3Cl)CC2)c1 | u | -1% | 4% | 16µM* | 5%
CCCCCCOC(=O)C[N+](C)(C)CCOC1CC2CCC1(C)C2(C)C (stereo not drawn) | u | 30% | x | u | 8%
CCc1cc2c(=O)c(-c3cnn(-c4ccccc4)c3)c(C)oc2c(CN2CCCCC2)c1O | u | -5% | x | 26µM* | 6%
O=S(=O)(NCc1ccc(F)cc1)c1ccc2[nH]c3c(c2c1)CCCC3 | u | 21% | x | 16µM* | 9%
O=C(C1CCN(S(=O)(=O)c2cccs2)CC1)N1CCc2ccccc2C1 | -26% | -13% | 6% | -9% | 5%
COC(=O)c1ccccc1-c1ccc(/C=C2\C(=O)N(c3ccccc3)N=C2c2ccccc2)o1 | -20% | 0% | -2% | u | 10%
O=C(Nc1ccc(F)c(Cl)c1)N1CCN2CCCCC2C1 (stereo not drawn) | 5% | -15% | x | 0% | 6%
SMILES | DT40 TDP1 CPT | miR-21 act | uPA surface inh | TDP1 cell noCPT | TDP1 block
CCOC(=O)C1CCCN(c2cc(C)nc3c(-c4ccccc4OC)c(C)nn23)C1 (stereo not drawn) | 13µM* | 4% | x | u | -2%
CC(C)C[C@H]1CN(CCCC[C@@H]2CNC(=O)C(=O)N2Cc2ccccc2)C(=O)C(=O)N1CCc1ccc(O)cc1 | 2% | x | x | 1% | x
O=C(NCCc1ccccc1)c1cc(S(=O)(=O)N2CCCCC2)c[nH]1 | u | 0% | x | u | -5%
COc1ccc(CCN=c2c([N+](=O)[O-])nn(-c3cccc(C)c3)n2O)cc1OC | 10µM* | 16% | -91% | u | 5%
CC(=O)NCCNC(=O)C1Cc2c(-c3ccccc3Oc3ccccc3)ccnc2O1 (stereo not drawn) | -10% | x | x | -25% | x
CCC(C)OC(=O)C[N+](C)(C)CCOC1CC2CCC1(C)C2(C)C (stereo not drawn) | 1.2µM* | 19% | -18% | 1.5µM* | -3%
COC(=O)c1ccccc1NC(=O)NC1CCC(C)CC1 (stereo not drawn) | -4% | -35% | -21% | 18µM* | 4%
[O-]C(=C(C(=S)Nc1cccc2ccccc12)[n+]1cccc(CO)c1)c1ccc(Cl)s1 | u | x | 7% | -28% | x
O=C(N/N=C/c1ccc([N+](=O)[O-])o1)c1cn(-c2ccccc2)nc1-c1ccccc1 | u | 0% | 6% | 6.5µM* | 2%
COc1ccc(S(=O)(=O)N(CC(=O)NCC2CCCO2)c2ccc(Cl)cc2)cc1 (stereo not drawn) | -13% | 0% | 1% | -25% | 5%
O=C(NCc1ccc(F)cc1)c1cccc2c1C(=O)c1ccc(N3CCC(Cc4ccccc4)CC3)cc1S2(=O)=O | u | x | 2% | u | 0%
Cc1cc(=O)[nH]c(CN2CCC(c3ccccc3)CC2)n1 | -1% | 1% | 3% | -2% | 0%
Cc1ccc(C2c3c(-c4ccccc4O)n[nH]c3C(=O)N2Cc2ccncc2)cc1 (stereo not drawn) | u | 20% | -16% | 23µM* | 5%
COCCCNC(=O)C1CCN(C(=O)c2oc3cc4sc(N(C)C)nc4cc3c2C)CC1 | -16% | -63% | -1% | -3% | 1%
Cc1cc2nc(-c3ccc(F)cc3)c(Cc3cccc(Cl)c3)n2c(C)c1Br | 23µM* | x | x | u | x
Cc1c(C(=O)O)cnc2c([N+](=O)[O-])cnn12 | 10µM* | -4% | 0% | 18µM* | -11%
Cc1cc(=O)[nH]c(N2CCCNCC2)n1 | -29% | 3% | 3% | -13% | x
CC(C)N1C(=O)C(Cc2nc3ccccc3c(=O)n2-c2ccccc2)c2ccccc21 (stereo not drawn) | u | -22% | 11% | -21% | 8%
CC1(OC(=O)C2CCCC2)C(=O)C=C2C=C3CCCN3C=C2C1=O (stereo not drawn) | x | x | x | x | -9%[12.3 µM]
Cc1sc2nc3c(C(=O)N4CCCC4)cc(C(=O)c4ccccc4O)cn3c(=O)c2c1C | u | 6% | 4% | 13µM* | -5%
CCOC(=O)c1c(NC(C)=O)c2c3c(sc2n1Cc1cc(C)ccc1C)CCCC3 | 5.8µM* | -3% | x | u | 5%
O=C(Nc1ccc2nc(-c3ccccc3)[nH]c2c1)c1cccs1 | 26µM* | -22% | -17% | 13µM* | 3%
CC(OC(=O)c1cc2sccc2n1C)C(=O)NCc1ccco1 (stereo not drawn) | -28% | -6% | -3% | -15% | 4%
O=C(CSc1ccc(Cl)cc1)NNC(=O)c1ccco1 | -2% | -5% | 0% | 10% | 1%
